Reference: PubChem BioAssay AID1159580 (chemical genetic matrix, 2015)
The whole screen tested about 5,500 compounds, of which about 2,000 (36%) were called active. About 18% were inconclusive and are not listed. No stated cut-off is given here; in the data, active means normalized growth mostly below about 0.91 (no sharp cut-off); inconclusive means no clear call, values can overlap the other calls; inactive means mostly above about 0.92. The list shows a part of the results.

Experiment: chemical genetic growth profiling, strain panel (AID 1159580);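 further: tested at 20 µM; growth read once vehicle control cultures reached saturation at 30 °C; 1 = growth at the plate median or of vehicle wells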
Conditions: S. cerevisiae deletion strains, growth OD

Measured: normalized growth

Oc1ccc2c(c1)OCC1c3cc4c(cc3OC21)OCO4 (stereo not drawn)
inactive: locus YBR021W, strain FUR4, stronger effect = lower value 0.862 | locus YBR229C, strain ROT2, stronger effect = lower value 0.957 | locus YCL029C, strain bik1, stronger effect = lower value 0.946 | locus YDL035C, strain GPR1, stronger effect = lower value 0.981 | locus YDL074C, strain BRE1, stronger effect = lower value 1.03 | locus YDL101C, strain DUN1, stronger effect = lower value 0.987 | locus YDL134C, strain PPH21, stronger effect = lower value 1.02 | locus YDL185W, strain tfp1, stronger effect = lower value 0.964 | locus YDL192W, strain arf1, stronger effect = lower value 0.944 | locus YDR101C, strain arx1, stronger effect = lower value 0.942 | locus YDR150W, strain NUM1, stronger effect = lower value 1 | locus YDR162C, strain NBP2, stronger effect = lower value 0.993 | locus YDR318W, strain mcm21, stronger effect = lower value 0.962 | locus YDR388W, stronger effect = lower value 0.966 | locus YDR502C, strain sam2, stronger effect = lower value 0.961 | locus YEL061C, strain CIN8, stronger effect = lower value 0.99 | locus YER110C, stronger effect = lower value 0.954 | locus YER155C, strain BEM2, stronger effect = lower value 1 | locus YER167W, strain BCK2, stronger effect = lower value 1 | locus YGL078C, strain dbp3, stronger effect = lower value 0.992 | locus YGL086W, strain mad1, stronger effect = lower value 0.957 | locus YGL248W, strain PDE1, stronger effect = lower value 1 | locus YGR135W, strain pre9, stronger effect = lower value 0.993 | locus YGR252W, strain gcn5, stronger effect = lower value 0.902 | locus YHR079C, strain IRE1 (second series), stronger effect = lower value 0.995 | locus YHR094C, strain hxt1, stronger effect = lower value 0.982 | locus YHR129C, strain ARP1, stronger effect = lower value 1.02 | locus YHR200W, strain rpn10, stronger effect = lower value 0.972 | locus YIL066C, strain RNR3, stronger effect = lower value 0.999 | locus YIL073C, strain SPO22, stronger effect = lower value 1.03 | locus YIL125W, strain kgd1, stronger effect = lower value 0.968 | locus YIR030C, strain dcg1, stronger effect = lower value 0.971 | locus YJL095W, strain BCK1, stronger effect = lower value 0.929 | locus YJL134W, strain LCB3, stronger effect = lower value 0.992 | locus YJL168C, strain set2, stronger effect = lower value 0.996 | locus YJL187C, strain SWE1 (second series), stronger effect = lower value 0.966 | locus YJR075W, strain HOC1, stronger effect = lower value 0.999 | locus YKL009W, strain mrt4, stronger effect = lower value 0.987 | locus YKL068W, stronger effect = lower value 1 | locus YKL085W, strain MDH1 (second series), stronger effect = lower value 1.02 | locus YKL085W, strain MDH1, stronger effect = lower value 1.02 | locus YKL190W, strain CNB1, stronger effect = lower value 1.01 | locus YLR039C, strain RIC1, stronger effect = lower value 0.982 | locus YLR058C, strain SHM2, stronger effect = lower value 0.962 | locus YLR102C, strain apc9, stronger effect = lower value 0.984 | locus YLR268W, strain sec22, stronger effect = lower value 0.906 | locus YLR371W, strain rom2, stronger effect = lower value 0.973 | locus YML016C, strain PPZ1, stronger effect = lower value 0.983 | locus YML032C, strain rad52, stronger effect = lower value 0.956 | locus YML124C, strain tub3, stronger effect = lower value 0.995 | locus YMR078C, strain ctf18, stronger effect = lower value 1 | locus YMR223W, strain ubp8, stronger effect = lower value 0.983 | locus YMR307W, strain GAS1, stronger effect = lower value 1.04 | locus YNL067W, strain RPL9B, stronger effect = lower value 1.01 | locus YNL128W, strain TEP1, stronger effect = lower value 1.01 | locus YNL233W, strain BNI4, stronger effect = lower value 1.05 | locus YNL250W, strain rad50, stronger effect = lower value 1 | locus YNL271C, strain bni1, stronger effect = lower value 0.974 | locus YNL298W, strain CLA4, stronger effect = lower value 0.939 | locus YNL307C, strain MCK1, stronger effect = lower value 0.95 | locus YNR052C, strain pop2, stronger effect = lower value 0.994 | locus YOL012C, strain htz1 1.23 | locus YOL147C, strain pex11, stronger effect = lower value 0.967 | locus YOR061W, strain CKA2, stronger effect = lower value 0.988 | locus YOR069W, strain VPS5, stronger effect = lower value 1.01 | locus YOR136W, strain idh2, stronger effect = lower value 0.982 | locus YOR144C, strain elg1, stronger effect = lower value 0.986 | locus YOR316C, strain cot1, stronger effect = lower value 0.985 | locus YPL055C, strain LGE1, stronger effect = lower value 0.963 | locus YPL241C, strain CIN2, stronger effect = lower value 1.01 | locus YPR119W, strain clb2, stronger effect = lower value 1.02 | locus YPR141C, strain kar3, stronger effect = lower value 1.01 | locus YPR167C, strain met16, stronger effect = lower value 1.01 | strain wtn01, stronger effect = lower value 0.943
active: locus YKR001C, strain vps1, stronger effect = lower value 0.863 | locus YLR418C, strain cdc73, stronger effect = lower value 0.781 | locus YOR184W, strain ser1, stronger effect = lower value 0.826 | locus YPR163C, strain tif3, stronger effect = lower value 0.906
